Source: PubChem
Rows were chosen to be rich in hits. Some 8% of all compounds tested hit in one or more screens of this group.
HCMV inh – human cytomegalovirus inhibition. 410,000 tested, 4.5% active. activity change, negative = inhibition, % at 57.5 µM. HFF cells, HCMV-luciferase reporter, 72 h; hits give low values; in the data active = activity change below about -60%; inconclusive = no clear call, values can overlap the other calls; inactive = above about -39%; also: % is scaled to controls: 0 for no effect and ±100 for the full control effect
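Luciferase read-out from HCMV-luciferase-infected HFFs (MOI 1 PFU/cell) 72 h post infection at 37C; compounds added after 16 h cell attachment; activity normalized between buffer-only basal and Salinomycin (10uM) inhibitor controls.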
FMDV antiviral – blocks foot and mouth disease virus | FMDV antiviral cell-based qHTS | Potency, µM (series often up to 57.9 µM), for the others: at the top dose activity change, negative = inhibition, usual class: inhibitors | 410,000 tested, 1.2% active | AID 1159524; calls by dose curve; tested in HEK293T cells; also: read-out not given here; potency is read from the fitted curve at half-maximal effect; % is scaled to controls: 0 for no effect and ±100 for the full control effect; nearly all actives have a fitted effect of over 45% in size
MARV entry inh – blocks Marburg virus binding to or entry into cells | Marburg virus pseudotyped entry inhibition, cell reporter | Potency, µM (series often up to 37.8 µM), without a hit: top-dose activity change, negative = inhibition, actives largely listed as inhibitors | 300,000 tested, 1.8% active | AID 540276; calls by dose curve; tested in HEK293 cells; also: potency is read from the fitted curve at half-maximal effect; % is scaled to controls: 0 for no effect and ±100 for the full control effect
SARS PLP yeast – SARS-CoV PLP inhibition in yeast; Potency, µM (series often up to 32.9 µM), for inactives: at the highest dose activity, positive = growth rescue, usual class: activators; AID 485353; S. cerevisiae expressing SARS-CoV PLpro, growth rescue; 330,000 tested, 0.19% active; calls by dose curve; also: potency is read from the fitted curve at half-maximal effect; 0% is about no effect; nearly all actives have a fitted effect of over 55% in size
Lassa entry inh – Lassa virus entry inhibition. Lassa virus pseudotype entry inhibition, cell reporter. Potency, µM (highest dose often 37.9 µM), inactives show top-dose activity change, negative = inhibition, actives largely listed as inhibitors. 300,000 tested, 1.2% active; calls by dose curve; tested in HEK293 cells; also: potency is read from the fitted curve at half-maximal effect; % is scaled to controls: 0 for no effect and ±100 for the full control effect; nearly all actives have a fitted effect of over 50% in size
HCV inh – inhibitors of hepatitis C virus infection; Huh7.5.1 HCVcc-Cre infection, luciferase reporter, 44 h; Potency, µM (series often up to 41.8 µM), without a hit: top-dose activity change, negative = inhibition, actives largely listed as inhibitors; 340,000 tested, 3.4% active; AID 651820; active = well fitted inhibition curve with a large enough effect; inconclusive = small, poorly fitted or top-dose-only effect, or another doubt; inactive = no such curve, though single readings can be large or run the other way; also: potency is read from the fitted curve at half-maximal effect; % is scaled to controls: 0 for no effect and ±100 for the full control effect
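1,000 cells/well; 4 h culture; + compound; + HCVcc-Cre (~0.5 moi); 44 h; luciferase substrate, RT 15 min; read 15 sec.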
Active calls of the source: *; ? = inconclusive; / = not tested or not shown; ! = not confirmed by another sample; [ ] = another dose, or the depositor's remark.

SMILES	HCMV inh	FMDV antiviral	MARV entry inh	SARS PLP yeast	Lassa entry inh	HCV inh
COc1ccc(-c2csc(NCc3ccco3)n2)cc1C	/	91.1%	4.0%	-4.0%	-3.9%	-19.6%
COc1ccc(-n2cc(CNCc3cccnc3)c(-c3cccc(F)c3)n2)cc1	11.5	29.6%	?	-3.1%	9.7%	0.0%
CCN(CC)c1ccc(N=Cc2c(O)n(-c3ccccc3C)c(=O)[nH]c2=O)cc1	72.5	/	9.4%	-1.4%	-13.4%	17.6%
CCOC(=O)c1ccc(N2C(=O)c3n[nH]c(-c4ccco4)c3C2c2ccccc2OC)cc1 (stereo not drawn)	-101.0*	22.4µM*	?	/	?	/
O=C(Nc1cccc2ccccc12)N1CCOCC1	59.7	-7.9%	-0.7%	-0.5%	0.2%	-24.1%
Cn1c(=O)n(C)c2cc(N3CCOCC3)c(NC(=O)c3c(F)cccc3F)cc21	22.3	-18.0%	?	/	3.7%[46.1 µM]	/
COc1cc(/C=C/c2ccc(O)cc2)cc(OC)c1	12.6	27.5%	/	-29.0%	/	12.6µM*
COc1ccc(NC(=O)O/N=C2/CCCc3ccc(OC)cc32)cc1	-73.1*	0.6%	?	-18.4%	?	2.82µM*
COc1cc(OC)c2c(-c3cccc(-c4cccc(C)c4)c3)cc(=O)oc2c1	-34.9	?	/	-10.2%	/	4.47µM*
Cc1ccc(NC(=O)c2cc(NC(=O)c3ccco3)ccc2N2CCCCC2)cc1	-63.7*	-25.8%	?	-4.1%	7.1%	?
O=c1[nH]c2ccccc2n1CCCN1CCC(n2c(=O)[nH]c3cc(Cl)ccc32)CC1	-78.5*	?	11.2µM*!	3.5%	?	?
CCN1CCN(c2cc(C)c3cc(NC(=O)c4ccc(OC)c(OC)c4)ccc3n2)CC1	?	8.7%	?	4.1%	-1.1%[46.1 µM]	11.2µM*
CCc1ccccc1NC(=O)CN(c1ccccc1OC)S(=O)(=O)c1ccc(C)cc1	-7.8	-9.7%	-17.4%[46.1 µM]	/	1.0%[46.1 µM]	/
CC(=O)OCCN1C(=O)c2c(C)nc3ccc(S(=O)(=O)N4CCOCC4)cc3c2C1=O	/	-15.0%	/	/	/	/
CCCC(=O)N1CCC2(CC1)CN(C(=O)Nc1cccc(F)c1)[C@H](CO)c1c2c2ccc(OC)cc2n1C	-21.0	/	/	/	/	/
COc1ccc(N=C2S/C(=C\c3ccco3)C(=O)N2CC(C)C)cc1	13.8	-27.1%	3.8%	-2.8%	?	1.6%
Nc1ccc(Cc2nc3cc4ccccc4cc3[nH]2)cc1	?	/	?	-0.9%	2.59µM*	-15.7%
COc1cccc(C(=O)OCCN2CCCCC2)c1	-100.3*	4.1%	0.0%	-5.0%	5.3%	16.4%
Cn1cnc(S(=O)(=O)N2CCCC(C(=O)NCc3ccc(Cl)cc3)C2)c1 (stereo not drawn)	-12.8	0.0%	/	/	-2.2%[46.1 µM]	/
CCOC(=O)c1ccc(N2C(=O)c3n[nH]c(-c4ccco4)c3C2c2ccc(F)cc2)cc1 (stereo not drawn)	-88.5*	?	?	/	?	/
COc1cccc(C(=O)Nc2cccc3c2ccc2cccn23)c1	-23.3	-13.7%	-17.5%[46.1 µM]	-1.0%	-16.0%	?
COc1ccc(CNCC(O)(c2ccc(Cl)cc2)c2ccc(Cl)cc2)cc1OC	17.7	?	?	2.4%	?	12.6µM*
COc1ccc2cc3cc(C(=O)NCCC(C)C)oc3nc2c1	-38.0	6.9%	9.8%	-0.9%	3.55µM*	?
Cc1c(/C(O)=C2\C(=O)C(=O)N(CCN3CCOCC3)[C@H]2c2cccnc2)cnn1-c1ccccc1	/	/	0.0%	/	/	/
c1cc(CN2CCCCC2)cc(OCCCNc2nc3ccccc3s2)c1	-34.0	-14.8%	11.6µM*	/	16.4µM*	?
Cc1ccc(-c2cc(C(=O)N3CCN(C(=O)c4ccco4)CC3)[nH]n2)cc1C	-25.2	2.1%	1.1%[46.1 µM]	-8.0%	?	6.6%
CC(=O)OC1CC(OC2C(O)CC(OC3C(O)CC(OC4CCC5(C)C(CCC6C5CCC5(C)C(C7=CC(=O)OC7)CCC65O)C4)OC3C)OC2C)OC(C)C1OC1OC(CO)C(O)C(O)C1O (stereo not drawn)	-97.6*	0.0%	?	/	0.1µM*	0.794µM*
CC1N=C2c3ccccc3N=C(SCC(=O)NCCc3ccc(Cl)cc3)N2C1=O (stereo not drawn)	-14.9	6.7%	/	/	14.7%[46.1 µM]	/
c1ccc(CCCCc2ccncc2)cc1	-63.0*	-11.4%	?	/	-10.0%[46.1 µM]	6.7%
